Measurements published in the antibiotic and cytotoxicity screens of Wong et al. (2023).
Screen size: about 39,000 compounds; about 3,300 (8.5%) were called active. What follows is part of a selection rich in actives, with near analogues and random picks from the rest.

These compounds were tested on HepG2 (assay: cytotoxicity call (relative viability < 0.9)). Conditions: 10 µM.

| SMILES | cytotoxicity call |
| --- | --- |
| C[C@@H]1CN([C@H](C)CO)C(=O)c2cc(NC(=O)Cc3cn(C)c4ccccc34)ccc2O[C@@H]1CN(C)Cc1ccc(Oc2ccccc2)cc1 | inactive |
| C[C@@H](N)c1ccc(C(=O)Nc2ccnc3[nH]ccc23)cc1 | active |
| C[C@@H]1CCCCO[C@H](CN(C)C(=O)c2ccccc2)[C@@H](C)CN([C@H](C)CO)C(=O)c2cc(NS(=O)(=O)c3ccccc3)ccc2O1 | inactive |
| O=C(C[C@@H]1CC[C@@H]2[C@H](COC[C@@H](O)CN2S(=O)(=O)c2ccccc2)O1)NCCN1CCCCC1 | inactive |
| CO[C@H](CN(C)C(=O)c1ccc2c(c1)OCO2)[C@H](C)CN([C@@H](C)CO)S(=O)(=O)c1ccc(C)cc1 | inactive |
| CO[C@@H]1CN(C)C(=O)c2ccc(NC(=O)Nc3ccc(Cl)cc3)cc2OC[C@H](C)N(C(=O)Nc2c(C)noc2C)C[C@@H]1C | inactive |
| C[C@H]1CN([C@@H](C)CO)C(=O)c2cccc(NC(=O)C3CCCCC3)c2O[C@@H]1CN(C)Cc1ccc(Cl)c(Cl)c1 | active |
| CN1[C@@H]2Cn3c(ccc(-c4ccccc4)c3=O)[C@H]1[C@@H](C(=O)NCCCN1CCOCC1)[C@@H]2CO | inactive |
| CO[C@@H]1CN(C)C(=O)c2ccc(NC(=O)C3CC3)cc2OC[C@@H](C)N(C(=O)C2CCOCC2)C[C@H]1C | inactive |
| COCC#Cc1cnc2c(c1)C(=O)N([C@H](C)CO)C[C@@H](C)[C@H](CN(C)S(=O)(=O)c1cn(C)cn1)O2 | inactive |
| O=C(O)/C=C/c1cnc[nH]1 | inactive |
| C[C@@H]1CN([C@@H](C)CO)C(=O)c2cc(NC(=O)NC3CCCCC3)ccc2O[C@@H](C)CCCCO[C@@H]1CN(C)CC1CCCCC1 | inactive |
| C[C@@H]1CN([C@H](C)CO)C(=O)c2cc(NS(=O)(=O)c3ccccc3)ccc2O[C@@H](C)CCCCO[C@@H]1CN(C)C(=O)NC1CCCCC1 | inactive |
| C[C@H](CO)N1C[C@H](C)[C@H](CN(C)Cc2ccc(-c3ccccc3)cc2)Oc2ccc(NC(=O)Nc3ccc4c(c3)OCO4)cc2C1=O | inactive |
| COc1ccc(NC(=O)N(C)C[C@@H]2Oc3ccc(NS(=O)(=O)c4c(C)noc4C)cc3C(=O)N([C@H](C)CO)C[C@@H]2C)cc1 | inactive |
| C[C@@H]1CCCCO[C@@H](CN(C)Cc2ccc3c(c2)OCO3)[C@@H](C)CN([C@@H](C)CO)C(=O)c2cc(NC(=O)c3ccccc3)ccc2O1 | inactive |
| C[C@H]1CN([C@@H](C)CO)C(=O)c2cc(NC(=O)CCC(F)(F)F)ccc2O[C@H]1CN(C)Cc1ccc(Cl)c(Cl)c1 | inactive |
| C[C@H](CO)N1C[C@H](C)[C@H](CN(C)Cc2ccc(Oc3ccccc3)cc2)Oc2ccc(NC(=O)Cc3ccccc3)cc2C1=O | inactive |
| C[C@@H]1CN([C@H](C)CO)C(=O)Cc2cc(NC(=O)Nc3ccccc3)ccc2O[C@H]1CN(C)Cc1ccc(Cl)c(Cl)c1 | active |

| SMILES | cytotoxicity call |
| --- | --- |
| C[C@@H]1CN([C@@H](C)CO)C(=O)c2cc(NC(=O)Nc3ccc(C(F)(F)F)cc3)ccc2O[C@H]1CN(C)S(=O)(=O)c1ccc(F)cc1 | inactive |
| Cc1noc(C)c1NC(=O)Nc1cccc2c1O[C@@H](CN(C)Cc1ccc(C(=O)Nc3ccccc3N)cc1)[C@@H](C)CN([C@H](C)CO)C2=O | inactive |
| C[C@@H]1CN([C@@H](C)CO)C(=O)c2cccc(NS(=O)(=O)c3ccccc3)c2O[C@@H]1CN(C)S(=O)(=O)c1ccccc1 | inactive |
| Cc1ccc(S(=O)(=O)Nc2cc([C@@H](C(=O)OC(C)C)C(=O)C(F)(F)F)c(O)c3ccccc23)c(C)c1 | inactive |
| Cl.NC[C@H](N)C(=O)O | inactive |
| CC(C)CC(=O)Nc1cncc(-c2ccc3[nH]nc(-c4nc5cncc(-c6cccc(F)c6)c5[nH]4)c3c2)c1 | active |
| Cc1ccc(S(=O)(=O)Nc2ccc3c(c2)C(=O)N([C@H](C)CO)C[C@H](C)[C@H](CN(C)Cc2ccc(Cl)c(Cl)c2)OCCCC[C@@H](C)O3)cc1 | active |
| CCCCOc1ccc(OCCCN2CCOCC2)cc1.Cl | inactive |
| C[C@@H]1CCCCO[C@H](CN(C)C(=O)Nc2cccc3ccccc23)[C@H](C)CN([C@@H](C)CO)C(=O)c2cc(NS(=O)(=O)c3ccc(F)cc3)ccc2O1 | active |
| COc1ccc(S(=O)(=O)N2C[C@@H](O)COC[C@H]3O[C@H](CC(=O)NCc4ccc(Cl)c(Cl)c4)CC[C@@H]32)cc1 | inactive |
| C[C@@H]1CN([C@H](C)CO)C(=O)Cc2cc(NC(=O)Nc3cccc4ccccc34)ccc2O[C@H]1CN(C)Cc1ccc(Cl)c(Cl)c1 | inactive |
| O=C(Cn1cnnn1)NS(=O)(=O)c1ccccc1 | inactive |
| C[C@@H]1CN([C@H](C)CO)S(=O)(=O)c2ccc(Br)cc2O[C@H]1CN(C)Cc1cccc(C(=O)O)c1 | inactive |
| C[C@H]1CC(=O)Nc2c1c(N)nn2C | inactive |
| Nc1cnc(Cl)nc1N | inactive |
| CN(C)S(=O)(=O)N(C)c1ccccc1 | inactive |
| C[C@H](CO)N1C[C@H](C)[C@H](CN(C)Cc2ccc(-c3ccccc3)cc2)Oc2ccc(NC(=O)C3CCCCC3)cc2CC1=O | inactive |
| C[C@H](CO)N1C[C@H](C)[C@@H](CN(C)Cc2ccc(Cl)c(Cl)c2)Oc2ccc(NC(=O)NC3CCCCC3)cc2CC1=O | inactive |
| C[C@@H]1CCCCO[C@@H](CN(C)CC2CCCCC2)[C@H](C)CN([C@@H](C)CO)C(=O)c2cc(NC(=O)c3ccccc3)ccc2O1 | inactive |

| SMILES | cytotoxicity call |
| --- | --- |
| COc1ccccc1C#Cc1ccc2c(c1)O[C@@H](CN(C)Cc1cncnc1)[C@H](C)CN([C@H](C)CO)S2(=O)=O | inactive |
| C[C@@H]1CC[C@@]2(OC1)O[C@H]1C[C@H]3[C@H]4C[C@@H](O)[C@H]5C[C@@H](O[C@@H]6O[C@H](CO)[C@H](O[C@@H]7O[C@H](CO)[C@@H](O)[C@H](O[C@@H]8OC[C@@H](O)[C@H](O)[C@H]8O)[C@H]7O[C@@H]7O[C@H](CO)[C@@H](O[C@@H]8O[C@H](CO)[C@@H](O)[C@H](O)[C@H]8O)[C@H](O)[C@H]7O)[C@H](O)[C@H]6O)CC[C@]5(C)[C@@H]4CC[C@]3(C)[C@H]1[C@@H]2C | active |
| C[C@@H]1CN([C@@H](C)CO)C(=O)c2cc(NC(=O)Nc3cccc4ccccc34)ccc2O[C@H]1CN(C)C(=O)Nc1cccc2ccccc12 | inactive |
| O=C(Cc1cccs1)N1c2ccccc2Sc2ccccc21 | active |
| CC(C)(C)NCCCCOc1ccc(Cl)cc1C(C)(C)C | active |
| CN1CCN(C(=O)C[C@@H]2CC[C@H]3[C@@H](COC[C@H](O)CN3CC3CCCC3)O2)CC1 | inactive |
| Cc1ccc(S(=O)(=O)N(C)C[C@H]2Oc3ccc(NC(=O)NC(C)C)cc3CC(=O)N([C@@H](C)CO)C[C@H]2C)cc1 | inactive |
| C[C@@H]1CN([C@H](C)CO)C(=O)Cc2cc(NC(=O)C3CCCCC3)ccc2O[C@@H]1CN(C)Cc1ccc(-c2ccccc2)cc1 | active |
| C[C@@H]1CN([C@H](C)CO)C(=O)c2cc(NS(=O)(=O)c3ccc(Cl)cc3)ccc2O[C@@H](C)CCCCO[C@H]1CN(C)C(=O)Nc1ccccc1 | inactive |
| O=C(NC(=O)N1CCOCC1)c1ccc(S(=O)(=O)N2CCOCC2)cc1 | inactive |
| C[C@@H]1CN([C@H](C)CO)C(=O)Cc2cc(NC(=O)C3CC3)ccc2O[C@@H]1CN(C)S(=O)(=O)c1cn(C)cn1 | inactive |
| C[C@@H]1CCCCO[C@H](CN(C)S(=O)(=O)c2ccc(Cl)cc2)[C@H](C)CN([C@@H](C)CO)C(=O)c2cc(NC(=O)CCC(F)(F)F)ccc2O1 | inactive |
| CO[C@H]1CN(C)C(=O)c2cc(NS(=O)(=O)CC(F)(F)F)ccc2OC[C@@H](C)N(C(=O)c2ccc3c(c2)OCO3)C[C@H]1C | inactive |
| CNS(=O)(=O)c1ccc(C)cc1 | inactive |
| O=[N+]([O-])c1ccc(O)c2ncccc12 | active |
| Cc1cc(=O)[nH][nH]1 | inactive |
| C[C@H](CO)N1C[C@H](C)[C@@H](CN(C)S(=O)(=O)c2ccc(F)cc2)Oc2ccc(NC(=O)CCCN(C)C)cc2CC1=O | inactive |
| C[C@H](CO)N1C[C@H](C)[C@H](CN(C)Cc2ccc(C(F)(F)F)cc2)Oc2ccc(NC(=O)CCCCCC(=O)Nc3ccccc3N)cc2CC1=O | active |
| C[C@@H]1CN([C@H](C)CO)C(=O)c2cc(NC(=O)Nc3ccc(C(F)(F)F)cc3)ccc2O[C@@H](C)CCCCO[C@@H]1CN(C)C(=O)NC1CCCCC1 | inactive |
